Reference: PubChem BioAssay (Tox21)
Inconclusive results are not listed. Where a call stands in place of a potency, no number is given. Active and inactive are the calls of the source. The call rests on the fitted dose curve; in most records, active means well fitted inhibition curve with a large enough effect in the repeat runs; inconclusive means weak or mixed curves; inactive means no such curve, though single readings can be large or run the other way.
Potency means the concentration at half of the fitted maximal effect.

What follows are molecules tested against Cytochrome P450 2C19 (Homo sapiens) (UniProt P33261) (assay: Cytochrome P450 Family 2 Subfamily C Member 19 (CYP2C19) small molecule antagonists: luciferase reporter qHTS assay (AID 1671197; further: nearly all actives have a fitted effect of over 65% in size)). Conditions: P450-Glo CYP2C19 enzyme, luciferin luminescence, 1 h; series mostly up to 52.9 µM.
Cytochrome P450 2C19 (Homo sapiens), sequence (P33261 whole entry, looked up): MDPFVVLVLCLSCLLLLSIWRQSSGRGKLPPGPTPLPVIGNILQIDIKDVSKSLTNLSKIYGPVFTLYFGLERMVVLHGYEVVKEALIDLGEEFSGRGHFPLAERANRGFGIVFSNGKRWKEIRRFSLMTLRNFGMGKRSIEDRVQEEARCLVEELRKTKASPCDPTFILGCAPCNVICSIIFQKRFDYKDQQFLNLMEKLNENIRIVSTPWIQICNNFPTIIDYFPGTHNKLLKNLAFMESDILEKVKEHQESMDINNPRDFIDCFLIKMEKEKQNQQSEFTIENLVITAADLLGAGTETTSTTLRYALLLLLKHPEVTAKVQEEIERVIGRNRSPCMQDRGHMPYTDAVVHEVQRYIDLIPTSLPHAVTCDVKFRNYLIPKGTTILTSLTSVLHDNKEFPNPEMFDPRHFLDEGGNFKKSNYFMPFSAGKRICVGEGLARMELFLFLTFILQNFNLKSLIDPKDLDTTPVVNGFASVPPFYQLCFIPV
Description: National Center for Advancing Translational Sciences [NCATS]
U.S. Environmental Protection Agency [EPA]
National Institutes of Environmental Health Sciences [NIEHS]
National Toxicology Program [NTP]
U.S. Food and Drug Administration [FDA]
Cytochrome P450 (CYP) enzymes are membrane-bound hemeproteins that play a key role in metabolism of drugs and xenobiotics. Evaluation of the effect of chemicals on CYP isozymes is useful to minimize the adverse drug reactions and toxicities in drug development process. Tox21 chemicals were tested for their effect on CYP enzyme activities by using P450-Glo (TM) screening systems (Promega Corporation, Madison, WI). These systems provide a luminescent method containing proluciferin substrates and are converted to luciferin products by CYP isozymes. The luciferin products formed are detected with a luciferin detection reagent, and the amount of light produced is proportional to CYP activity. P450-Glo (TM) CYP2C19 screening system (Catalog. No. V9880) was used to detect the compounds that interfere in CYP2C19 activity. The positive control compound used for CYP2C19 assay is ketoconazole (Sigma-Aldrich, St. Louis, MO).
Tox21 Assay Protocol Summary:
Two ul of enzyme-substrate mix was dispensed into medium binding white/solid 1536-well plates (Greiner Bio-One North America Inc., Monroe, NC) using a BioRaptr Flying Reagent Dispenser (FRD, Beckman Coulter, Brea, CA). Compounds dissolved in DMSO and positive control (ketoconazole) were transferred to the assay plates at 23 nl using a Pintool station (Wako, San Diego, CA). The assay plates were incubated at room temperature for 10 min. Then 2 ul of NADPH regeneration solution was added to each well of the assay plates using an FRD and incubated at 37C for 1 h. The reaction was stopped by adding 4 ul of detection reagent using an FRD and after 20 min incubation at room temperature the luminescence signal was measured using a ViewLux plate reader (Perkin Elmer, Shelton, CT). Data were expressed as relative luminescence units.
For `O=C1c2ccccc2C(=O)N1CCc1noc(-c2ccc(CN3CCCCCC3)s2)n1`, the Potency was 8.19 µM (active).
For `C[C@@H](O)[C@H]1C(=O)N2C(C(=O)O)=C([C@H]3CCCO3)S[C@H]12`, the Potency was “inactive”.
`CC(=O)OCC(=O)NCCCOc1cccc(CN2CCCCC2)c1` was tested, and the Potency was “inactive”.
With `CCCCC(CC)CN` (stereo not given) the Potency was “inactive”.
With `c1cc(N(CC2CO2)CC2CO2)ccc1Cc1ccc(N(CC2CO2)CC2CO2)cc1` (stereo not given) the Potency was 63.3 µM (active).
For `CN1C(=O)c2ccccc2C1=O`, the Potency was 79.6 µM (active).
In the case of `C[C@@H]1CC(=O)NN=C1c1ccc(NN=C(C#N)C#N)cc1`, the Potency was 17.4 µM (active).
For `NC(=O)c1ccncc1`, the Potency was “inactive”.
In the case of `CN1C(=O)N(c2ccccc2Br)Cc2cnc(Nc3ccc4c(c3)OCC(CO)O4)nc21` (stereo not given), the Potency was 7.1 µM (active).
With `O=C1c2ccccc2C(=O)C1c1ccc(Br)cc1` the Potency was 1.55 µM (active).
For `Brc1cc2ccccc2c2ccccc12`, the Potency was 40.2 µM (active).
In the case of `CCOC(=O)c1ccc(I)cc1`, the Potency was 80.4 µM (active).
For `NCCNCCO`, the Potency was “inactive”.
With `O=C(O)CCC(=O)C(=O)O` the Potency was “inactive”.
`Cc1ccc(CO)cc1` was tested, and the Potency was “inactive”.
`O=C(O)c1cccc(-c2noc(-c3ccccc3F)n2)c1` was tested, and the Potency was 0.776 µM (active).
`CN1C(C(=O)Nc2ccccn2)=C(O)c2sccc2S1(=O)=O` was tested, and the Potency was “inactive”.
`Cc1ccccc1N=C(N)Nc1ccccc1C` was tested, and the Potency was “inactive”.
For `CC1=C(Br)C(=O)C(Br)=C/C1=C(/c1ccccc1S(=O)(=O)O)c1cc(Br)c(O)c(Br)c1C`, the Potency was 27.2 µM (active).
`COC(=O)[C@H]1[C@H]2C[C@@H]3c4[nH]c5cc(OC)ccc5c4CCN3C[C@H]2C[C@@H](OC(=O)/C=C/c2ccc(O)c(OC)c2)[C@@H]1OC` was tested, and the Potency was “inactive”.
`CC[C@]1(O)C[C@H]2CN(CCc3c([nH]c4ccccc34)[C@@](C(=O)OC)(c3cc4c(cc3OC)N(C=O)[C@H]3[C@@](O)(C(=O)OC)[C@H](OC(C)=O)[C@]5(CC)C=CCN6CC[C@]43[C@@H]65)C2)C1` was tested, and the Potency was “inactive”.
With `Oc1cccc(Nc2ccccc2)c1` the Potency was 13.2 µM (active).
`CC(C)C[C@H](NC(=O)[C@H](CCc1ccccc1)NC(=O)CN1CCOCC1)C(=O)N[C@@H](Cc1ccccc1)C(=O)N[C@@H](CC(C)C)C(=O)[C@@]1(C)CO1` was tested, and the Potency was “inactive”.
With `C=CC(=O)OCC1CC2CC1C1CCC(COC(=O)C=C)C21` (stereo not given) the Potency was 5.03 µM (active).
With `CCCCCCCCC(CCCCCC)C(=O)O` (stereo not given) the Potency was 35.6 µM (active).
With `C=Cc1ccc(S(=O)(=O)O)cc1` the Potency was “inactive”.
`CC(=O)[C@H]1[C@H](C#N)C[C@H]2[C@@H]3CC=C4C[C@@H](O)CC[C@]4(C)[C@H]3CC[C@@]21C` was tested, and the Potency was “inactive”.
In the case of `c1ccc(C[n+]2cccc3ccccc32)cc1`, the Potency was 39.9 µM (active).
For `O=C1Cc2ccccc2N1c1c(Cl)cccc1Cl`, the Potency was 11.2 µM (active).
`CC(C)Nc1cccnc1N1CCN(C(=O)c2cc3cc(NS(C)(=O)=O)ccc3[nH]2)CC1` was tested, and the Potency was 9.77 µM (active).
In the case of `CCOc1ccc(Cc2nccc3cc(OCC)c(OCC)cc23)cc1OCC`, the Potency was 7.76 µM (active).
For `CCCCCCNC(=O)n1cc(F)c(=O)[nH]c1=O`, the Potency was 34.7 µM (active).
`CCCC(=O)C(=O)O` was tested, and the Potency was “inactive”.
For `O=C1NCCN1CCO`, the Potency was “inactive”.
`C[C@H]1C[C@H](O)c2ccsc2S1(=O)=O` was tested, and the Potency was “inactive”.
With `CCCCCCCC/C=C\CCCCCCCCCCCC(=O)O` the Potency was “inactive”.
`O=C(O)C[C@H](NC(=O)OCc1ccccc1)C(=O)O` was tested, and the Potency was “inactive”.
`C[C@@H]1CN(CCCn2c3ccccc3c3ccccc32)C[C@H](C)N1` was tested, and the Potency was “inactive”.
In the case of `N#CCCN(CCO)CCO`, the Potency was “inactive”.
For `O=C(O)CCc1nc(-c2ccccc2)c(-c2ccccc2)o1`, the Potency was “inactive”.
